Where “and” joins values, the source holds several entries; their conditions need not be identical. Equal entries are not always repeated. Records with an inconclusive call do not appear. Calls of active or inactive are those of the source. The calls were made as follows: active = hit-call score of the fitted dose curve at least 0.9, where 1 is the maximum; inconclusive = response in the unintended direction; inactive = score below 0.9.
Target: human Peripheral-type Benzodiazepine Receptor (PBR), TSPO (gene 706) (UniProt P30536)
Test: NVS_MP_hPBR: NovaScreen (NVS) Membrane Protein Assay for human Peripheral-type Benzodiazepine Receptor (PBR) (AID 2283331)
Procedure: NVS_MP_hPBR is a biochemical, single-readout assay that uses extracted gene-proteins from Human colonic cell membranes in a tissue-based cell-free assay. Measurements were taken 1 hour after chemical dosing in a 48-well plate.NVS_MP_hPBR is one of one assay component(s) measured or calculated from the NVS_MP_hPBR assay. It is designed to make measurements of radioligand binding, a form of binding reporter, as detected with scintillation counting signals by Filter-based radiodetection technology.Data from the assay component NVS_MP_hPBR was analyzed into 1 assay endpoint. This assay endpoint, NVS_MP_hPBR, was analyzed in the positive analysis fitting direction relative to DMSO as the negative control and baseline of activity. Using a type of binding reporter, loss-of-signal activity can be used to understand changes in the binding as they relate to the gene TSPO. Furthermore, this assay endpoint can be referred to as a primary readout, because the performed assay has only produced 1 assay endpoint. To generalize the intended target to other relatable targets, this assay endpoint is annotated to the transporter intended target family, where the subfamily is cholesterol transporter.
Binding assays used specific radioligands (tritiated, iodinated) with non-radioactive competitive displacement ligands in agonist or antagonist protocols (as indicated) and various reference compounds and inhibitors to titrate specific binding to receptors and transporters. Most enzyme assays (CYPs, kinases, phosphatases, proteases, HDACs) used recombinant protein and specific substrates (fluorescence mostly, some colorimetric and radioactive) and inhibitors, followed by a biochemical separation of substrate and product. All assays for the biochemical HTS were initially run in duplicate at a single concentration (10 uM for CYP450 assays and 25 uM for all others). […] Each assay was run with positive and negative controls, and concurrent controls on every plate. The follow-up (secondary) screen tested active chemical-pairs in concentration series, as well as a few additional assays not tested in the primary screen, some selected negative inactives, and several cases re-run in the concentration series for confirmatory purposes.

Sequence of human Peripheral-type Benzodiazepine Receptor (PBR), TSPO (gene 706) (P30536 whole entry, looked up): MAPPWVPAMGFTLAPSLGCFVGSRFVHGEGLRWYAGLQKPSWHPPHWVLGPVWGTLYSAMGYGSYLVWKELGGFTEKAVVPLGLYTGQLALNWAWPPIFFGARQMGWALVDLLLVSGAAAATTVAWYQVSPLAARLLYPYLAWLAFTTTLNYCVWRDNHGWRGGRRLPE

Row | SMILES | AC50
1 | CC/C=C\C/C=C\C/C=C\CCCCCCCC(=O)O | 11.6 µM (active)
2 | C1=Cc2ccccc2C1 | 15.2 µM (active)
3 | CN(C)c1ccc(C(=N)c2ccc(N(C)C)cc2)cc1 | 2.62 µM (active)
4 | CCCCCCCCCCCCCOP(=O)(O)O | 18.4 µM (active)
5 | C/C=C\C/C=C/CCCCCCCCOC(C)=O | 16.3 µM (active)
6 | O=S(=O)(O)c1ccccc1C=Cc1ccc(-c2ccc(C=Cc3ccccc3S(=O)(=O)O)cc2)cc1 | 0.6 µM (active)
7 | CCOc1nc(F)cc2nc(S(=O)(=O)Nc3c(Cl)cccc3C(=O)OC)nn12 | 1.63 µM (active)
8 | O=c1cc(-c2ccccc2)oc2ccccc12 | 12.6 µM (active)
9 | O=C(Nc1ccccc1SSc1ccccc1NC(=O)c1ccccc1)c1ccccc1 | 6.22 µM (active)
10 | Cc1ccc(N/N=c2\c(=O)cc/c(=N/Nc3ccc(S(=O)(=O)O)cc3)c2=O)c(C)c1 | 7.15 µM (active)
11 | CCCCCCCCCCCCCCCC[N+](C)(C)CC | 35.8 µM (active)
12 | CCCCC/C=C\C/C=C\CCCCCCCC(=O)OC | 8.31 µM (active) and 6.11 µM (active)
13 | CCCCCCCC[N+](C)(CCCCCCCC)CCCCCCCC | 3.77 µM (active)
